Measurements reported in PMC7862700, “An all-to-all approach to the identification of sequence-specific readers for epigenetic DNA modifications on cytosine”.

Assays:
Test in all cases: DAPPL (digital affinity profiling via proximity ligation, sequencing); 10 mM Tris-HCl pH 7.5, 50 mM NaCl, 1 mM DTT, 4% glycerol, room temperature, 30 min; GST-TFs on glutathione beads, 16-mer random dsDNA library, 0.1% formaldehyde crosslink after washing; high values mean tight binding
[1] = target: T1, FEV (Homo sapiens, UniProt Q99581 1-238); settings: protein: recombinant; tags: N-terminal GST; dsDNA, one strand shown
T1 sequence: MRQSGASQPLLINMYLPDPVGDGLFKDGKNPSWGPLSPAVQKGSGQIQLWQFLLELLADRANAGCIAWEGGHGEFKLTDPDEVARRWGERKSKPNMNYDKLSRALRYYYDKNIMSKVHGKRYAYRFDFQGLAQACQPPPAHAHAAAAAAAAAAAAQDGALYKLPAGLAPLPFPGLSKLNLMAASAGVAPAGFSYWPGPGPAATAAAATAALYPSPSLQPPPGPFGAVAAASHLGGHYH
Outline: (§1)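 Beads coated with glutathione captured GST-fused human transcription factors that had been expressed in yeast, and the factors were then given DNA barcodes and pooled with a tag-only sample. The pools were incubated with 200 nmole of a random double-stranded 16-mer DNA library in Tris/NaCl/DTT/glycerol buffer for 30 min at room temperature, washed, crosslinked with 0.1% formaldehyde and proximity-ligated with BsaI/T4 ligase at 37 °C for 1 h. PCR amplification and Illumina NextSeq500 sequencing came last. Binding signal is each hexamer's read frequency for a factor divided by its frequency for the tag-only sample.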

[2] = target: ETV5 (Homo sapiens, UniProt P41161 1-510); settings: protein: recombinant; tags: N-terminal GST; dsDNA, one strand shown
Chain of ETV5 (P41161 whole entry): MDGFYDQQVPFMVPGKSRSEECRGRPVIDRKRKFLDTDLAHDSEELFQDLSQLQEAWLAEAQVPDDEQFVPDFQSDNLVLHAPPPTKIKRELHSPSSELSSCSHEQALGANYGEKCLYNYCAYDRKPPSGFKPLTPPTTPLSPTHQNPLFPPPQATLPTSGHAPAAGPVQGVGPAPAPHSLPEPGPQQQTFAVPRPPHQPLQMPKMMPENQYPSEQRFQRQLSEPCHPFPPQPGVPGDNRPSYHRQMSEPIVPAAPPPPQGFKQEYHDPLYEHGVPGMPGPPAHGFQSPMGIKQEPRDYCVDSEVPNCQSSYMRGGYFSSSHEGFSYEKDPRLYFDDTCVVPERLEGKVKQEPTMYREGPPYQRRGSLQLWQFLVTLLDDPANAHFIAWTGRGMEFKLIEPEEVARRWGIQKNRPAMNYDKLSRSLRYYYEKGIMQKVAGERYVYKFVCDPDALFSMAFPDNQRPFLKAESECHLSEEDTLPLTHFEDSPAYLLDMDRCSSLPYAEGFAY
Outline: as §1

[3] = target: HSF1 (Homo sapiens, UniProt Q00613 1-529); settings: protein: recombinant; tags: N-terminal GST; chain copies: 3; dsDNA, one strand shown
Chain of HSF1 (Q00613 whole entry): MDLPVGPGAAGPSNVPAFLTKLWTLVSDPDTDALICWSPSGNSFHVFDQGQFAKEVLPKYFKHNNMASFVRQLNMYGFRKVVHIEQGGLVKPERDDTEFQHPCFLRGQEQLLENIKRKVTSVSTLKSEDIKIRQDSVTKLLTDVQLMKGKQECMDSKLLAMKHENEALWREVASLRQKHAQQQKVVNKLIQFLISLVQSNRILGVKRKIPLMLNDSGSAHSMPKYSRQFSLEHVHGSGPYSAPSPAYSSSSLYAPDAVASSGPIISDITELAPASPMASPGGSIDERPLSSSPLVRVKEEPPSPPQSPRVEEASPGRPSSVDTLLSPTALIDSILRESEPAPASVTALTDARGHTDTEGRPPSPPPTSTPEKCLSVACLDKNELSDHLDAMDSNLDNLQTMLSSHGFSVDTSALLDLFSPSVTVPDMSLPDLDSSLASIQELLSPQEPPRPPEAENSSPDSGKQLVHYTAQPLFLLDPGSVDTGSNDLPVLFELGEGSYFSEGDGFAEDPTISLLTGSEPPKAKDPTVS
Outline: as §1

[4] = target: T2, SPIC (Homo sapiens, UniProt Q8N5J4 1-248); settings: protein: recombinant; tags: N-terminal GST; dsDNA, one strand shown
T2 sequence: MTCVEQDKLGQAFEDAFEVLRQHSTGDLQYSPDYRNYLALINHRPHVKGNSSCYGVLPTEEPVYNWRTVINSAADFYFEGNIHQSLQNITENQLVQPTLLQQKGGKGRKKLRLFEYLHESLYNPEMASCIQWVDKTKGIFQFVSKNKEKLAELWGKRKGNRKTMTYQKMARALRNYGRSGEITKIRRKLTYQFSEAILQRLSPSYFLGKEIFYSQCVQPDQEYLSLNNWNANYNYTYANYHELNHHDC
Outline: as §1

[5] = target: ELF4 (Homo sapiens, UniProt Q99607 1-663); settings: protein: recombinant; tags: N-terminal GST; dsDNA, one strand shown
Chain of ELF4 (Q99607 whole entry): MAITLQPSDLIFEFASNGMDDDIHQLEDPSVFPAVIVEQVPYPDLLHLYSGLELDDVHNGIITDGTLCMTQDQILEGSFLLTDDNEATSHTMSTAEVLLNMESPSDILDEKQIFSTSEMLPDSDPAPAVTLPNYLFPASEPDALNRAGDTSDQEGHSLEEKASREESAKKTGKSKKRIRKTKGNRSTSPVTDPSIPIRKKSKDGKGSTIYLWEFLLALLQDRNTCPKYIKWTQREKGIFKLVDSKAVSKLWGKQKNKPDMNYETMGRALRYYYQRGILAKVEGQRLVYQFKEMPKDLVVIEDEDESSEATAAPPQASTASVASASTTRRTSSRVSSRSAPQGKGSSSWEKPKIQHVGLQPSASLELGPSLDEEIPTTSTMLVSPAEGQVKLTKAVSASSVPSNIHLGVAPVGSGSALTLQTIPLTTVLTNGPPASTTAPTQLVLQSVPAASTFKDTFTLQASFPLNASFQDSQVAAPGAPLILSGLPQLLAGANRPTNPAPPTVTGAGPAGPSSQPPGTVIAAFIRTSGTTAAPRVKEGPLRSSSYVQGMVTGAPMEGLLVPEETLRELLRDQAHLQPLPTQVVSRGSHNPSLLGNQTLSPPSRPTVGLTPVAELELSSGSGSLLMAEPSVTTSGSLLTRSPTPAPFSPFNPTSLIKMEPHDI
Outline: as §1

[6] = target: T3, ELK4 (Homo sapiens, UniProt P28324-2 1-405); settings: protein: recombinant; tags: N-terminal GST; dsDNA, one strand shown
T3 sequence: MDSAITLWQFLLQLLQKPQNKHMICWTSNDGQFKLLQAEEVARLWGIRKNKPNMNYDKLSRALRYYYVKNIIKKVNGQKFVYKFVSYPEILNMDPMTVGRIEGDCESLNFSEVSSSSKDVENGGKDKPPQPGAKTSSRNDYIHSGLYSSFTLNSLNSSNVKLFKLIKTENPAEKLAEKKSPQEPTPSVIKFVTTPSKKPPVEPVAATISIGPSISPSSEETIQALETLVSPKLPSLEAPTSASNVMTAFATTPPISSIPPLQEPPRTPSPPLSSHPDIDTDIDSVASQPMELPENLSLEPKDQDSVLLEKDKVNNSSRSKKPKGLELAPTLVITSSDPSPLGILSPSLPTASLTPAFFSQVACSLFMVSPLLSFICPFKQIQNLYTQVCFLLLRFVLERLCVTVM
Outline: as §1

[7] = target: T4, ETV2 (Homo sapiens, UniProt O00321 1-342); settings: protein: recombinant; tags: N-terminal GST; dsDNA, one strand shown
T4 sequence: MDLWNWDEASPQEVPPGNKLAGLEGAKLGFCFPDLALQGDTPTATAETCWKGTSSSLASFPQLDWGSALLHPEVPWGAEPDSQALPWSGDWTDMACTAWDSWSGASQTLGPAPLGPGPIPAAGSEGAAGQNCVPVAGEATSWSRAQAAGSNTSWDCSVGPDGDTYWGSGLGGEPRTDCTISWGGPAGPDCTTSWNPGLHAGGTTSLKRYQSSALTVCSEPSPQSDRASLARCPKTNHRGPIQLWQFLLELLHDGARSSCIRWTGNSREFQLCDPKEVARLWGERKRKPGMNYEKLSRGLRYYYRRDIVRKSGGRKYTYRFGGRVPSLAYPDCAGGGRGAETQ
Outline: as §1

[8] = target: T5, ELF3 (Homo sapiens, UniProt P78545 1-371); settings: protein: recombinant; tags: N-terminal GST; dsDNA, one strand shown
T5 sequence: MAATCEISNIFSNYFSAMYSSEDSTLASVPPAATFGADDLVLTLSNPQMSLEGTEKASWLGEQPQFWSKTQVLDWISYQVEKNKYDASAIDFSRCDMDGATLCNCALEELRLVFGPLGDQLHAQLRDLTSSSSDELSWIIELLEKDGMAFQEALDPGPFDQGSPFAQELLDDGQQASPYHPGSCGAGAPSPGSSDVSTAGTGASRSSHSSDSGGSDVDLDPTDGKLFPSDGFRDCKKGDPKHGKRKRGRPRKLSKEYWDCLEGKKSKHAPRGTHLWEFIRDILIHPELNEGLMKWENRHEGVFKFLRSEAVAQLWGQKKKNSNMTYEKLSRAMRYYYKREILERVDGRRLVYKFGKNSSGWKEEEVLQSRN
Outline: as §1

[9] = target: CRX (Homo sapiens, UniProt O43186 1-299); settings: protein: recombinant; tags: N-terminal GST; dsDNA, one strand shown
Chain of CRX (O43186 whole entry): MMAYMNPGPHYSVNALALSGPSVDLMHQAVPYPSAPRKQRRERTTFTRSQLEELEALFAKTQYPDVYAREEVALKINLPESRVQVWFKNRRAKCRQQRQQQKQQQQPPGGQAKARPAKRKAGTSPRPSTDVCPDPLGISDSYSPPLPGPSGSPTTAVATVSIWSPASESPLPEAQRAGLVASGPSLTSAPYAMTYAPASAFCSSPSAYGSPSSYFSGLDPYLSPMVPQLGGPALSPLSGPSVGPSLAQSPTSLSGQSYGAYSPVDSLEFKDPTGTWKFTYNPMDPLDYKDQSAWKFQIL
Outline: as §1

[10] = target: ETV1 (Homo sapiens, UniProt P50549 1-477); settings: protein: recombinant; tags: N-terminal GST; dsDNA, one strand shown
Chain of ETV1 (P50549 whole entry): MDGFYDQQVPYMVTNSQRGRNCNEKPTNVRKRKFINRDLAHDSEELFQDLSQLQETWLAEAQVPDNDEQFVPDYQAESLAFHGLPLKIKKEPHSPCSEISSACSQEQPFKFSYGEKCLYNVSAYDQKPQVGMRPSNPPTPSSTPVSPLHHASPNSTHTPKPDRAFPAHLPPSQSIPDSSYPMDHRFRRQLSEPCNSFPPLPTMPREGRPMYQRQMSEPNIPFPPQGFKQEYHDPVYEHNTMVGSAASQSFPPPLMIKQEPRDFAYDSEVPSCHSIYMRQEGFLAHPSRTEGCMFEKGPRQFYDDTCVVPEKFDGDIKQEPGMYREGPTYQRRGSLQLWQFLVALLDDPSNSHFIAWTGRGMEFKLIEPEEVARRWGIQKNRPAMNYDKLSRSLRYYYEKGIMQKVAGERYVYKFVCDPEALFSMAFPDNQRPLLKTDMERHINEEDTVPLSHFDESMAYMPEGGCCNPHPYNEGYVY
Outline: as §1

[11] = target: T6, ERF (Homo sapiens, UniProt P50548 1-548); settings: protein: recombinant; tags: N-terminal GST; dsDNA, one strand shown
T6 sequence: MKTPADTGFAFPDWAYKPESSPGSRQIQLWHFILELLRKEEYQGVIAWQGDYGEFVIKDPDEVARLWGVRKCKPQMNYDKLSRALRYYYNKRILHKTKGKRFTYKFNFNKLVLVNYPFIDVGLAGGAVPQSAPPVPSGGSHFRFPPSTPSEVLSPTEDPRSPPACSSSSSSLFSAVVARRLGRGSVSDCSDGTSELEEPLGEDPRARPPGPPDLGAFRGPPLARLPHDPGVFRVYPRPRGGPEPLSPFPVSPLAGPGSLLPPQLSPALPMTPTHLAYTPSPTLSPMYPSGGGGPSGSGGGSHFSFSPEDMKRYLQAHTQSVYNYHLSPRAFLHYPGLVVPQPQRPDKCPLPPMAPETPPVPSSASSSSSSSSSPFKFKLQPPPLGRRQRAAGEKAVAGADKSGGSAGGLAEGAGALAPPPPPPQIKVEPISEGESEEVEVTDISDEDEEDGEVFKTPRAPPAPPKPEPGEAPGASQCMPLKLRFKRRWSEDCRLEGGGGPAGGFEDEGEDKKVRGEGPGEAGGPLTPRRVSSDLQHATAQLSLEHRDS
Outline: as §1

[12] = target: T7, ETV3L (Homo sapiens, UniProt Q6ZN32 1-361); settings: protein: recombinant; tags: N-terminal GST; dsDNA, one strand shown
T7 sequence: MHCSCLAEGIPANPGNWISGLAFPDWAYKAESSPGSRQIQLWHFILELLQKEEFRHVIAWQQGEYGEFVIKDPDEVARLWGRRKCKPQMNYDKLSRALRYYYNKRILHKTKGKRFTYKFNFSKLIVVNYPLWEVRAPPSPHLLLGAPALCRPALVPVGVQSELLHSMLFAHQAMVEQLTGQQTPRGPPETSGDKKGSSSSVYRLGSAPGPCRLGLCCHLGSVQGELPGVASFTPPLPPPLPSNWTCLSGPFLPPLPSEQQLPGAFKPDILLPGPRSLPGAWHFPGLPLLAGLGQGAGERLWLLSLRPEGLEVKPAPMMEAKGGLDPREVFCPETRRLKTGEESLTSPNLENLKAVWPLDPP
Outline: as §1

[13] = target: T8, ETS2 (Homo sapiens, UniProt P15036 1-469); settings: protein: recombinant; tags: N-terminal GST; dsDNA, one strand shown
T8 sequence: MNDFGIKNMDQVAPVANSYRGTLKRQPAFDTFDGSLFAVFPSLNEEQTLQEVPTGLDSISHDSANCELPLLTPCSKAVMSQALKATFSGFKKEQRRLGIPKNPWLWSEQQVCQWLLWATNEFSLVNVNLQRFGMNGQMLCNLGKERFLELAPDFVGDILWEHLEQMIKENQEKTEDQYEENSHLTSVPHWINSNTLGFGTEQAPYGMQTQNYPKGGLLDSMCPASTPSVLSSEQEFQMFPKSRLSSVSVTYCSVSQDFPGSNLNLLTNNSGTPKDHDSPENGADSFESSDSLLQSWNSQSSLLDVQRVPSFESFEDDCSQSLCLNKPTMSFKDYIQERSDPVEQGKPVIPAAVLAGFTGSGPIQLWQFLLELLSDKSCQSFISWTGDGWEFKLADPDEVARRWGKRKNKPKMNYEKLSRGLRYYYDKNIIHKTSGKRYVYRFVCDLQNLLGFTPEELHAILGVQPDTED
Outline: as §1

[14] = target: T9, SPDEF (Homo sapiens, UniProt O95238 1-335); settings: protein: recombinant; tags: N-terminal GST; dsDNA, one strand shown
T9 sequence: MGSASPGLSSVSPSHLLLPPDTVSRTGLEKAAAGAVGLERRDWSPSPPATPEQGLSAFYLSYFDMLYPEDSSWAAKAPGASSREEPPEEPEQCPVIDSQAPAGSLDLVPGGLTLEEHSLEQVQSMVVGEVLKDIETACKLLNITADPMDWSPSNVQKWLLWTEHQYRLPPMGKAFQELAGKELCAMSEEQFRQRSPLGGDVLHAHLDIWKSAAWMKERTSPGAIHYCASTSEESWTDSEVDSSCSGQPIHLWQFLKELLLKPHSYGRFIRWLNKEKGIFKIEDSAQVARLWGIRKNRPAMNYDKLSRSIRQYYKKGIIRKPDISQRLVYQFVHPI
Outline: as §1

[15] = target: T10, ETV7 (Homo sapiens, UniProt Q9Y603 1-341); settings: protein: recombinant; tags: N-terminal GST; dsDNA, one strand shown
T10 sequence: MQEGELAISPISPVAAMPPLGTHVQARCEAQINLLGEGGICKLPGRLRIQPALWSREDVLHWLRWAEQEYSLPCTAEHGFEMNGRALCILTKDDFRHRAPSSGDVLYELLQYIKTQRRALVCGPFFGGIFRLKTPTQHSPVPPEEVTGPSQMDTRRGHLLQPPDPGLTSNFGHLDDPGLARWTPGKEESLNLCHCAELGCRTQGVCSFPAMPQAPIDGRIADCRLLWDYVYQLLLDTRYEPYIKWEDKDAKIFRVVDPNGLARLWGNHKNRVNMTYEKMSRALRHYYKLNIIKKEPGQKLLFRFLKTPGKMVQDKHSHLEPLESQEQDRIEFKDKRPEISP
Outline: as §1

[16] = target: T11, ELF5 (Homo sapiens, UniProt Q9UKW6-2 1-255); settings: protein: recombinant; tags: N-terminal GST; dsDNA, one strand shown
T11 sequence: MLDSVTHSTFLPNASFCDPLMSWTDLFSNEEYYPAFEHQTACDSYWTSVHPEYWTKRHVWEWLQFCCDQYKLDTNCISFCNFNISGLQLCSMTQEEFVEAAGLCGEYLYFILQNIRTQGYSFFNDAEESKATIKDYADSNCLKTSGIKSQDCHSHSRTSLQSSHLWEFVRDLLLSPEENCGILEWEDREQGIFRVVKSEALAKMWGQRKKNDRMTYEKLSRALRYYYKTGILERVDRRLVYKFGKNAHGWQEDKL
Outline: as §1

[17] = target: T12, ETV3 (Homo sapiens, UniProt P41162-2 1-143); settings: protein: recombinant; tags: N-terminal GST; dsDNA, one strand shown
T12 sequence: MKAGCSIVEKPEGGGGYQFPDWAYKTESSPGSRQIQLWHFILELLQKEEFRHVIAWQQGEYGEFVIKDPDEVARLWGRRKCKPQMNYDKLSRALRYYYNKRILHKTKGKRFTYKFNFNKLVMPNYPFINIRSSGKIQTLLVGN
Outline: as §1

[18] = target: ETV6 (Homo sapiens, UniProt P41212 1-452); settings: protein: recombinant; tags: N-terminal GST; dsDNA, one strand shown
Chain of ETV6 (P41212 whole entry): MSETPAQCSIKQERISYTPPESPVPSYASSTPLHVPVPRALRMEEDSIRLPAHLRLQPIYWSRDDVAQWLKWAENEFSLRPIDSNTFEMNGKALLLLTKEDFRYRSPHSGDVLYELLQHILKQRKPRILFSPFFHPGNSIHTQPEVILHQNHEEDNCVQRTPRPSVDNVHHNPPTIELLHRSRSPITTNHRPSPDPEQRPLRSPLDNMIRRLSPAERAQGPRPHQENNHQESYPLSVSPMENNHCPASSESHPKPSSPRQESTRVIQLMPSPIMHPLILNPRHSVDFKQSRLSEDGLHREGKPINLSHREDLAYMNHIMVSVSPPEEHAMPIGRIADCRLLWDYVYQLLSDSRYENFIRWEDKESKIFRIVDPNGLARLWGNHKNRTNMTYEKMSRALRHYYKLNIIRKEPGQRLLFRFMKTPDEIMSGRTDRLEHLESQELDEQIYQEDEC
Outline: as §1

Question: With TAACGA as the sequence, how does the binding signal [1] read?
Answer: 1.08 fold enrichment (6-mer frequency, TF over GST control)

Question: What about the binding signal [2] of the same sequence?
Answer: 1.06 fold enrichment (6-mer frequency, TF over GST control)

Question: What about the binding signal [3] of the same sequence?
Answer: 1.23 fold enrichment (6-mer frequency, TF over GST control)

Question: What about the binding signal [4] of the same sequence?
Answer: 1.1 fold enrichment (6-mer frequency, TF over GST control)

Question: What about the binding signal [5] of the same sequence?
Answer: 1.12 fold enrichment (6-mer frequency, TF over GST control)

Question: And the binding signal [6]?
Answer: 1.09 fold enrichment (6-mer frequency, TF over GST control)

Question: What about the binding signal [7] of the same sequence?
Answer: 1.04 fold enrichment (6-mer frequency, TF over GST control)

Question: And the binding signal [8]?
Answer: 1.02 fold enrichment (6-mer frequency, TF over GST control)

Question: What about the binding signal [9] of the same sequence?
Answer: 1.57 fold enrichment (6-mer frequency, TF over GST control)

Question: And the binding signal [10]?
Answer: 1.08 fold enrichment (6-mer frequency, TF over GST control)

Question: And the binding signal [11]?
Answer: 1.03 fold enrichment (6-mer frequency, TF over GST control)

Question: What about the binding signal [12] of the same sequence?
Answer: 1.04 fold enrichment (6-mer frequency, TF over GST control)

Question: What about the binding signal [13] of the same sequence?
Answer: 1.12 fold enrichment (6-mer frequency, TF over GST control)

Question: And the binding signal [14]?
Answer: 1.16 fold enrichment (6-mer frequency, TF over GST control)

Question: And the binding signal [15]?
Answer: 1.1 fold enrichment (6-mer frequency, TF over GST control)

Question: What about the binding signal [16] of the same sequence?
Answer: 1.06 fold enrichment (6-mer frequency, TF over GST control)

Question: What about the binding signal [17] of the same sequence?
Answer: 1.06 fold enrichment (6-mer frequency, TF over GST control)

Question: What about the binding signal [18] of the same sequence?
Answer: 1.08 fold enrichment (6-mer frequency, TF over GST control)
